Laboratory results as given in the supplement of paper PMC6555819.

How the values were obtained:
Experiment in all cases: PBM binding z-score (relative to random genomic background probes); higher = stronger binding; sequences stand for … in GC…GCGATTGACAGCGTAGAATGAAGG
[1] = system: RARb homodimer (NR concentration 270 nM)
Outline: (§1)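 Random background probes are the reference for binding z-scores. These scores derive from regression-normalized fluorescence on custom Agilent 4×180K protein-binding microarrays incubated 1 h with ligand-free nuclear receptor dimers. Binding was detected with antibodies against each partner (one per run).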

[2] = system: RARg:RXRa (NR concentration 270 nM, RXRa partner concentration 90 nM)
Outline: as §1

[3] = system: RARg homodimer (NR concentration 270 nM)
Outline: as §1

[4] = system: RXRa DBDmut IVT, anti-RXR (DBD mutation: RXRa K156A/R161A, NR concentration 90 nM)
Outline: as §1

[5] = system: RXRa homodimer (NR concentration 180 nM)
Outline: as §1

[6] = system: THRa:RXRa (NR concentration 90 nM, RXRa partner concentration 90 nM)
Outline: as §1

[7] = system: THRa homodimer (NR concentration 90 nM)
Outline: as §1

[8] = system: VDR homodimer (NR concentration 270 nM)
Outline: as §1

Sequence | PBM binding z-score [1] | PBM binding z-score [2] | PBM binding z-score [3] | PBM binding z-score [4] | PBM binding z-score [5] | PBM binding z-score [6] | PBM binding z-score [7] | PBM binding z-score [8]
CCGATTAGTTGACCATAAGGGCAACCGAAGCTCG | 2.01 | 0.824 | 0.774 | 0.777 | 0.56 | 1.7 | 0.965 | 0.334
CGAACTAGGTCATTGACAGGACAGTAAATAGTAA | 2.73 | 4.76 | 4.54 | 2.6 | 2.84 | 2.74 | 0.723 | 1.03
CCTAGTTGGTCAGGAGGTCACACAGCGGATATGA | 4.13 | 5.36 | 4.51 | 1.06 | 4.73 | 3.66 | 2.76 | 3.13
ACAGACAGGTGTTGAAGGTAACTCAGGCTATCAT | -0.0362 | -0.0194 | 0.114 | -0.19 | 0.0702 | 0.786 | 0.073 | -0.587
ATATGTAGGTTTTCGGGTCATTCAGTTTGCGCAT | 2.88 | 2.43 | 1.72 | 1.88 | 3.57 | 3.89 | 4.22 | 4.55
ATATGTAGGTTACATCCGGGTAATTCAGGCTATG | 0.673 | 1.08 | 1.06 | 0.788 | 0.887 | 2.3 | 0.727 | 0.278
CCGACTTGGGCAAGGTTACCATAACGCACAGCCA | 0.919 | 0.796 | 0.586 | 0.164 | 1.05 | 1.17 | 0.449 | 0.117
ATAGGTAGGTTAAGGGTCATTCAGGTTGGTTCGC | 4.42 | 5.12 | 3.74 | 2 | 6.15 | 3.71 | 2.58 | 4.7
ATATGTAGGTTAAGGGTCAATCAGGTTGGTTCGC | 3.94 | 4.94 | 3.82 | 1.7 | 5.96 | 3.45 | 1.54 | 3.33
TCTTGTAGATCAAGAGGAGGTTAAGAAAGATCGA | 0.486 | 0.616 | 0.204 | 0.251 | 0.72 | 0.611 | -0.142 | -0.158
AGAATGAGGGCACGCTGAGTTGATAGCAGAGTAG | 1.3 | 2.28 | 2.15 | 2.2 | 1.7 | 2.53 | 0.735 | 2.08
CAAACTAGGTCACCGGTAGGTCAAAGTCCGCATG | 4.94 | 7.11 | 6.27 | 1.7 | 4.82 | 4.3 | 2.8 | 2.2
GCGACTGGGGCATCATCAGGTTACCATAACTTAA | 1.15 | 0.589 | 0.679 | 0.291 | 0.302 | 2.31 | 1.31 | 0.0657
CGTCAAAGTTCAAGGTAACATAACAGAAAGCAGC | 3.84 | 5.43 | 6.33 | 4.63 | 4.69 | 2.92 | 1.05 | 2.9
ACTTGCGGGTCAACGAGGTTATAGCACGCGTATA | 3.37 | 5.21 | 4.88 | 2.41 | 5.33 | 3.81 | 1.31 | 3.69
AGAATGAGGTTACCAAAGATCAAGGAAACGCTTG | 0.992 | 2.37 | 1.88 | 1.13 | 2.85 | 3.03 | 0.74 | 0.375
CGAACTATGTCATCCAGGACAGTGAATACATTGA | 0.612 | 0.908 | 1.14 | 0.468 | 0.578 | 1.71 | 0.973 | 0.592
CGAACGAGTGCATGAGTTGATAGCAAATGCCGAT | -0.322 | 0.343 | 0.307 | 3.2 | 0.414 | -0.0112 | -0.726 | 2.6
TCGAGTAGGTTACCAATGGGGAATTCAGCTTTCT | -0.273 | 0.258 | -0.0594 | 0.599 | 0.509 | -0.0396 | -1.08 | -0.782

Sequence | PBM binding z-score [1] | PBM binding z-score [2] | PBM binding z-score [3] | PBM binding z-score [4] | PBM binding z-score [5] | PBM binding z-score [6] | PBM binding z-score [7] | PBM binding z-score [8]
ATCGAAAGGTCGACGAGGTTAGTATACACCGTTT | 3.1 | 4.27 | 4.18 | 1.45 | 4.55 | 3.37 | 0.478 | 2.31
CATACAGGGTCAGCTAGGCCAGATTAGGGACGGC | 3.37 | 4.39 | 4.22 | 1.47 | 4.12 | 3.18 | 1.09 | 0.951
ATCGAAAGGTCGACGTGGTGAGTATACACCGTTT | 2.74 | 4.04 | 4.24 | 1.23 | 4.03 | 1.89 | -0.255 | 0.481
GATACAGGGTCAGCTAGAGGCCAGACTATGGAAA | 3.59 | 6.62 | 4.83 | 0.964 | 4.23 | 3.1 | 0.411 | 0.781
ATCTCTAGGTAACCAAGTTCAGTTAATGCCGAAC | 1.74 | 1.09 | 1.12 | 1.33 | 0.444 | 1.97 | 1.43 | 3.19
CATAGTTGGTCAGGAGGTCACACACCGGATATGA | 4.18 | 5.09 | 4.47 | 0.639 | 4.6 | 3.46 | 2.32 | 3.09
TTACCAAGGTGAGCTGAGGTCGTAGATCCAACTC | 1.66 | 1.5 | 1.13 | -0.577 | 1.72 | 4.78 | 1.9 | 0.82
CCGAGTAGGTTATGCGGCATTCAGGCAACGGTGA | 0.275 | 0.0373 | -0.0255 | -0.0566 | 0.274 | -0.034 | 0.263 | -0.167
AGAATGAGGTTATCCGTAGATCAGGGAAGAAAGT | 0.958 | 2.14 | 1.08 | 1.82 | 2.29 | 2.33 | 0.663 | 0.958
CCAGACAGGTGATAGGTAACTCAGTCTGGTACGC | 0.0377 | 0.156 | 0.068 | -0.237 | 0.368 | -0.116 | -0.179 | -0.505
TAGCCTAGGTCAGATCGGGCCAGTATACGCTATA | 2.17 | 2.61 | 3.1 | -0.634 | 1.44 | 4.09 | 0.0638 | -0.176
CCTTACGGGCCAAGGTTATAGCACGGGTGGTACG | 0.655 | 0.306 | 0.628 | -1.14 | 0.273 | 0.713 | 0.104 | 0.207
TCATATAGGTAAACAGGTGATAGTCCGTAAGTTA | 0.338 | 0.509 | 0.323 | 1.35 | 0.949 | 0.375 | 0.179 | 0.482
TTACCCAGGTGAAGGTCGTTGATCCCTCTGTAGA | 1.33 | 0.65 | 0.626 | -0.428 | 1.31 | 1.91 | 0.888 | 1.26
TAGCCTAGGTTATTGGGCCAGTATAGTACGCATC | 0.536 | 0.395 | 0.586 | -0.294 | 0.452 | 0.29 | -0.377 | -0.529
GTACCAAGGTGAATAGGTCGGTGATGAGTAGGCG | 1.58 | 1.83 | 1.21 | -0.398 | 1.14 | 1.57 | 0.522 | 0.177
CGAACTAGGTCAGAAAAGGACAGTGAAGGATGAT | 2.62 | 2.78 | 3.84 | 0.166 | 0.978 | 3.91 | 0.0421 | -0.122
GCATATAGGTAATACCAGGTGAAAGTCCGATTGT | 0.327 | 0.203 | 0.193 | 0.247 | 0.369 | 3.99 | 0.748 | -0.0397
GCTAGTTGGTCAGTAAAAGATCACACACCGGTCG | 0.519 | 0.262 | 0.586 | -0.0346 | 0.0545 | -0.299 | -0.336 | -0.296

Sequence | PBM binding z-score [1] | PBM binding z-score [2] | PBM binding z-score [3] | PBM binding z-score [4] | PBM binding z-score [5] | PBM binding z-score [6] | PBM binding z-score [7] | PBM binding z-score [8]
CAGACTGGGGCAAAGGTTACCATACTCAGTACGA | 2.35 | 3.54 | 2.64 | 0.804 | 3.83 | 1.97 | 0.0193 | 0.311
TTACCAAGGTGAGATGAGGTCGTTGATCCAACTC | 1.54 | 1.49 | 1.26 | 0.446 | 1.85 | 4.77 | 2 | 2.31
AGAATGCGGTTAAGATCAGGGAAACAGAATACAT | -0.126 | 0.0483 | 0.299 | -0.536 | -0.0604 | 0.164 | -0.363 | -0.162
GCATATAGGTAATACAAGGTGAAACTCCGATTGT | 0.806 | 0.886 | 0.775 | 0.602 | 1.06 | 4.51 | 1.21 | 0.121
GCTAGTTGGTCATTAAAAGGTCACACACCGGTCG | 5.47 | 6.05 | 4.99 | 0.694 | 5.65 | 3.8 | 2.01 | 1.75
TAGCCTAGGTCATGGGCCAGGATACCACGCGAAC | 2.85 | 4.26 | 4.49 | -0.534 | 3.86 | 3.22 | 1.33 | 0.424
TGGCCTAGGTCAGATCGGGCCAGTATACGCTATA | 1.79 | 2.62 | 4.12 | -0.787 | 1.19 | 3.53 | -0.553 | -0.622
TAGCCTAGGTCATTCAGGGGCGAGTATAGAAAGC | 2.77 | 4.27 | 3.93 | 2.29 | 2.79 | 4.54 | 0.866 | 1.68
AGAATGACGTTAAGATCAGGGAAACAGAATACAT | -0.348 | 0.0241 | 0.396 | -0.43 | 0.183 | -0.0731 | -0.547 | -0.184
TCATATAGGTAAAGGTCAAAGTCGAACGATATGA | 4.51 | 6.35 | 5.87 | 1.9 | 7.64 | 3.68 | 0.708 | 2.32
ACAGACAGGTGAGTGAAGGTAAGTCAGCTGGACG | 0.373 | 0.45 | 0.335 | -0.68 | 0.274 | 1.03 | -0.473 | -0.657
CCTAGTTGGACAGGAGGTCACACACCGGATATGA | 3.81 | 4.2 | 3.71 | 1.02 | 3.96 | 3.41 | 2.18 | 2.39
GCTGCTAGGTCAACTGGTGGTCAGCTAAAGCTCG | 3.61 | 5.52 | 5.36 | 1.53 | 2.88 | 3.02 | 0.794 | 0.0223
ATCTCTAGGTAAGCAAGTTCAGTGAATGCCGAAC | 1.09 | 0.455 | 0.778 | 0.62 | 0.3 | 0.771 | 0.165 | 2.32
TCTATTAGTTGATTAGAGCAACCGAAACAGCGGA | -0.716 | 0.0982 | 0.245 | 0.765 | 0.293 | -0.353 | -0.739 | 0.18
ATCGAAAGGTCGAGAGGTGAGTATACAGAAAGGC | 3 | 4.69 | 4.09 | 0.518 | 4.53 | 2.37 | -0.0205 | 0.542
CCGACTGGGGCAAAGGTTACAATACTCAGTACGA | 2.22 | 3.61 | 2.01 | 0.382 | 4.11 | 1.8 | -0.161 | 0.239
ACTATTAGTTGACTTAGGGCACCCGATACGACGC | 0.58 | 0.574 | 0.897 | 0.79 | 0.316 | 0.993 | 0.664 | 0.399
